The supplement of paper PMC12636033
± gives the standard deviation of the averaged measurements. Over roughly 33,000 sequences, “E-score (rank enrichment, -0.5 to 0.5)” has its median near -0.0068; the highest 2% begin near 0.24. This excerpt belongs to a sample that is enriched for the highest values.

Each sequence was assayed on muMax20 (Max(13-93) K31hArg/K57hArg, M65Nle) (assay: PBM 8-mer E-score (E-score (rank enrichment, -0.5 to 0.5)); higher = stronger preferential binding).
Protocol: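 Protein binding microarray (universal PBM chip covering all 10-mers in fixed probe flanks) with chemically synthesized human Max(13-93) bHLH-LZ analogs (not full-length Max) bearing noncanonical residues (hArg, Tha, Aib, Nle at 65) and aromatic Cys staples. Read-out per 8-mer (and its reverse complement): E-score (rank-based enrichment, -0.5 to 0.5) and Z-score of median probe intensity.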

Sequence	PBM 8-mer E-score
ATCATGAA	0.111 ± 0.029
ATCGTAAT	0.255 ± 0.0089
GAGTCGTA	0.0328 ± 0.034
GAGGACCC	-0.228 ± 0.037
CGCGTTAG	-0.0996 ± 0.017
ATTAGGAC	0.0695 ± 0.13
ACACGCGA	0.15 ± 0.0033
ACATGCGC	0.17 ± 0.0097
ATAATTAC	0.22 ± 0.074
CTCAAATA	0.0362 ± 0.0096
ATAATATG	0.169 ± 0.035
AATAACAG	0.0596 ± 0.12
CATGTGAG	0.216 ± 0.059
GACATATA	0.0588 ± 0.11
GCATCATA	0.274 ± 0.019
CCGTGATC	-0.311 ± 0.027
ATACTAAC	0.164 ± 0.066
ACACACGG	0.00898 ± 0.047
AAATAACG	0.309 ± 0.086
GCGTATTA	0.117 ± 0.082
GAGATGGC	0.0296 ± 0.023
CATTGCGG	-0.148 ± 0.13
AGTCCTGA	-0.233 ± 0.16
GTGCTAGA	0.0749 ± 0.058
CATGATTA	0.281 ± 0.049

Sequence	PBM 8-mer E-score
AGAAAAAA	0.231 ± 0.056
AAACTATG	-0.057 ± 0.1
GCCTCAGA	-0.218 ± 0.018
CCGAAAAG	0.0771 ± 0.15
AAACGCGT	0.0946 ± 0.058
ACGCGCGT	0.19 ± 0.13
AGAATAAT	0.116 ± 0.05
ATGATTAA	0.169 ± 0.049
AACAATTA	0.259 ± 0.0043
CAAAACCC	0.145 ± 0.0083
GGCGGGGA	0.245 ± 0.082
AACAAAAT	0.275 ± 0.03
ACTATTAA	0.149 ± 0.011
ATCCTGAC	-0.115 ± 0.039
AATTAATG	0.139 ± 0.05
ACTTGATA	0.242 ± 0.033
ATTAATCC	0.154 ± 0.022
GTATAAGA	0.138 ± 0.044
CTGCCTTC	-0.136 ± 0.047
ATCACATG	0.296 ± 0.11
AACGTGTA	0.2 ± 0.026
ATGCATCG	0.0165 ± 0.083
AACAAATC	0.243 ± 0.016
AGCTTTAT	-0.0838 ± 0.085
AACACGTC	0.091 ± 0.002

Sequence	PBM 8-mer E-score
CGTGTATA	0.2 ± 0.044
AATTGATC	0.0857 ± 0.087
ACGAAGCG	-0.0243 ± 0.071
CCTTGCGC	-0.034 ± 0.012
TACATATA	0.238 ± 0.022
ATAATTAT	0.276 ± 0.0028
CTTATTTC	0.24 ± 0.14
AACTCCAG	-0.117 ± 0.049
AGTATATC	-0.038 ± 0.059
CCCGGCTC	-0.299 ± 0.021
ATGGATAA	0.163 ± 0.05
TATTACAA	0.236 ± 0.041
AAAACATG	0.279 ± 0.027
CCTCCGGC	-0.116 ± 0.096
AACAATTC	0.127 ± 0.014
AAAATTTT	0.305 ± 0.019
AGGGCAAA	-0.0293 ± 0.034
CATATGTA	0.257 ± 0.061
AAAAAGCT	0.272 ± 0.099
CTATATTA	0.199 ± 0.042
TCTATCAA	0.184 ± 0.099
ATACTATA	0.156 ± 0.08
CTAAAGCA	0.0825 ± 0.012
AACAACGA	0.147 ± 0.012
CGGGAAGA	-0.0577 ± 0.15

Sequence	PBM 8-mer E-score
AATCCGAC	0.0325 ± 0.024
CCGTGCCG	-0.206 ± 0.017
ATGCATGG	0.132 ± 0.097
CAAACGGC	-0.242 ± 0.0069
CCACATGG	0.255 ± 0.11
GTATGGGA	-0.111 ± 0.019
CATAAATG	-0.0552 ± 0.089
ATATTATC	0.0756 ± 0.14
ACATGGTC	0.245 ± 0.08
TCTAGCCA	-0.0192 ± 0.021
AAAAATCT	0.0641 ± 0.091
CCCATGCA	0.133 ± 0.01
CAGGATTA	0.0457 ± 0.03
ATACGTAA	0.112 ± 0.077
ATATATAT	0.155 ± 0.016
AACAGTAA	-0.00834 ± 0.034
GTCATAAA	0.193 ± 0.01
CGACGTGC	-0.0517 ± 0.017
ATTAAAAA	0.0946 ± 0.0066
AAAAAGGC	0.218 ± 0.093
AGTATCTA	0.344 ± 0.011
GCATAAGA	0.107 ± 0.021
CTCCCGTA	0.0488 ± 0.069
AATATTCC	0.149 ± 0.012
ATATAGTA	0.281 ± 0.048

Sequence	PBM 8-mer E-score
AAGTCACA	0.029 ± 0.056
AATGTGAA	0.211 ± 0.056
AGTAACAT	0.289 ± 0.038
CCCTTGTA	0.0442 ± 0.13
AAACCCCG	0.193 ± 0.062
GACTCCGA	-0.155 ± 0.046
TGCATTAA	0.277 ± 0.062
ACCACTAG	0.0698 ± 0.15
AGTGTGAG	0.163 ± 0.14
AGCGCTCC	-0.263 ± 0.015
GCGGCATA	-0.00641 ± 0.021
GTTAAGTA	0.063 ± 0.021
GTAATTTA	0.0797 ± 0.016
CACAATAA	0.151 ± 0.0047
CAAATGTA	0.195 ± 0.11
ACCACGCC	-0.112 ± 0.055
ATTAACTA	0.283 ± 0.017
ATATTAAA	0.326 ± 0.0046
AGTACTAG	0.029 ± 0.019
GGATAGCC	-0.138 ± 0.11
CTGTGATA	-0.0301 ± 0.17
AGATGTGG	-0.0064 ± 0.024
TCGGCCAA	-0.181 ± 0.076
AACTATAA	0.229 ± 0.044
ATTGAAAC	0.154 ± 0.059

Sequence	PBM 8-mer E-score
CTACTAAG	-0.0701 ± 0.18
CGAGAAGA	0.0468 ± 0.0088
CATGGTAA	0.297 ± 0.052
ACACAAAG	0.23 ± 0.078
AATATATG	0.208 ± 0.089
ACATCACC	-0.0768 ± 0.063
CTATGTGA	0.0996 ± 0.088
CACGCGGC	0.281 ± 0.064
TATTATCA	0.161 ± 0.013
CCCGAGGA	-0.233 ± 0.074
AACATTGA	0.0179 ± 0.032
ATGATTAC	0.149 ± 0.044
ATACATAA	0.255 ± 0.032
TAACGTGA	0.101 ± 0.052
CAAGGTAC	0.0659 ± 0.12
ACACGTAC	0.137 ± 0.036
GGGCGTAA	-0.0137 ± 0.039
AAAGCGCA	0.0206 ± 0.012
GCCAAGCC	-0.109 ± 0.012
ATTATGTA	0.247 ± 0.0099
GATTAATA	0.314 ± 0.062
GATAACGC	0.105 ± 0.11
TCGTGAAA	0.0589 ± 0.081
ACTATGAT	0.0767 ± 0.069
CATAAGAG	0.0912 ± 0.02

Sequence	PBM 8-mer E-score
AGTAAACA	0.202 ± 0.092
ACATGAAG	0.0775 ± 0.23
CACGTGTA	0.444 ± 0.054
AATGGTAC	0.0908 ± 0.11
AAAAAACC	0.2 ± 0.036
ATTTATTA	0.132 ± 0.06
ATATAAAG	0.189 ± 0.0027
CCTTAACC	-0.159 ± 0.009
TTATATAA	0.274 ± 0.062
ACTATAGG	0.0643 ± 0.011
ACATCATA	0.249 ± 0.038
AGTATTAA	0.268 ± 0.03
TCCCCTCA	0.14 ± 0.1
TTAAACAA	0.0932 ± 0.11
GCAAATCA	-0.0323 ± 0.096
CAGCCGAC	-0.22 ± 0.12
AAACAAAA	0.211 ± 0.061
AGCACATA	0.0478 ± 0.12
AATGAATG	0.259 ± 0.058
ACTTATAA	0.0449 ± 0.25
CTAACACA	0.127 ± 0.02
GTATAGTA	0.227 ± 0.0046
CATCGGGC	-0.209 ± 0.08
ACGGAATA	-0.0839 ± 0.0017
TATATACA	0.178 ± 0.03

Sequence	PBM 8-mer E-score
ACCATATA	0.278 ± 0.042
GATAAACA	0.136 ± 0.05
ACCGAGAA	-0.187 ± 0.0095
ACCTGTTC	0.0511 ± 0.016
CCAAAACC	0.122 ± 0.057
GAATAACC	0.0359 ± 0.041
ACGTTTGG	-0.00749 ± 0.048
CACGGGAG	0.00455 ± 0.05
AATTAACA	0.244 ± 0.008
ATCACCAG	-0.0679 ± 0.034
AGCCGCCG	-0.192 ± 0.18
AAAAATTT	0.164 ± 0.0071
TACCGGAA	-0.106 ± 0.24
GTTATATA	0.25 ± 0.023
ATAGTAGG	0.0443 ± 0.12
TAATACCA	0.24 ± 0.014
ATTCTAGC	-0.0188 ± 0.08
GATCCCGA	-0.329 ± 0.0063
GTTATAGA	0.21 ± 0.089
CCTGCCCC	-0.167 ± 0.078
ATAAACTG	0.0137 ± 0.077
AAATTGAC	-0.0252 ± 0.075
ATGGATCG	-0.294 ± 0.055
GTATATTA	0.28 ± 0.025
AGACAATG	0.0426 ± 0.00081

Sequence	PBM 8-mer E-score
GGATATTA	0.125 ± 0.09
ATGTTACA	0.239 ± 0.025
GCACAACC	-0.23 ± 0.0046
AATAAAGG	0.0493 ± 0.095
ATCCGCGC	-0.227 ± 0.043
ATAAAAAT	0.221 ± 0.025
GGTACCTA	-0.105 ± 0.16
GTACAAAC	0.116 ± 0.0057
ATAAAAAC	0.109 ± 0.079
ACATAATA	0.294 ± 0.053
TCACTACA	0.0656 ± 0.0014
AGCGTGAT	0.25 ± 0.013
CCGGACAC	-0.238 ± 0.079
AATTGATG	0.264 ± 0.051
GGTTAGTA	0.0601 ± 0.091
CCGAGCGA	-0.223 ± 0.081
ACCAGAAC	0.0216 ± 0.026
AAGGATAA	0.149 ± 0.041
GAACGCCA	-0.206 ± 0.021
GTTCTTGA	0.0649 ± 0.045
AATATTCA	0.259 ± 0.0058
